Results filed as inconclusive are left out. Activity calls are given as the source filed them. Rule for the calls, unless noted: active = hit-call score of the fitted dose curve at least 0.9, where 1 is the maximum; inconclusive = response in the unintended direction; inactive = score below 0.9.
Assays:
[1] = TOX21_p53_BLA_p2_viability: Viability Assessment in the Tox21 HCT-116 p53 Agonism Beta-lactamase Assay, Phase 2 (AID 2283591);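 note: actives lower the ATP signal meaning cytotoxicity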
In short: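 Cytotoxicity readout: CellTiter-Glo ATP luminescence, 30 min at room temperature, after the beta-lactamase read. Cells were HCT116 exposed 16 h at 37C to compounds pin-transferred at 217-fold dilution from DMSO stocks.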

[2] = molecular target: Cellular tumor antigen p53 (Homo sapiens) (UniProt P04637); assay: TOX21_p53_BLA_p2_ratio: Tox21 HCT-116 p53 Agonism Beta-lactamase Assay, Ratio, Phase 2 (AID 2283592)
In short: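 First, HCT116 reporter cells settle for 5 h at 37C. Next, DMSO compound solutions are pinned in (217-fold dilution) and left 16 h. Finally, CCF4-AM substrate is loaded 2 h at room temperature and the 460/530 nm ratio read.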

[3] = TOX21_p53_BLA_p3_viability: Viability Assessment in the Tox21 HCT-116 p53 Agonism Beta-lactamase Assay, Phase 3 (AID 2283593);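 note: cells exposed to compound for 16 h before reading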
In short: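 Cellular ATP was quantified by CellTiter-Glo luminescence, read after 30 min at room temperature. Beforehand, HCT116 cells (4000/well) received compound 5 h post-seeding, 217-fold diluted from DMSO, then incubated 16 h at 37C.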

[4] = TOX21_p53_BLA_p5_viability: Viability Assessment in the Tox21 HCT-116 p53 Agonism Beta-lactamase Assay, Phase 5 (AID 2283600)
In short: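 Decreased CellTiter-Glo luminescence denotes lost viability. Exposure: 16 h at 37C, 5% CO2, with compounds from DMSO stocks diluted 217-fold in wells of 4000 cells.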

[5] = molecular target: Cellular tumor antigen p53 (Homo sapiens) (UniProt P04637); assay: TOX21_p53_BLA_p4_ratio: Tox21 HCT-116 p53 Agonism Beta-lactamase Assay, Ratio, Phase 4 (AID 2283601)
In short: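 Signal is the blue/green (460nm/530nm) ratio of cleaved versus uncleaved CCF4-AM substrate, read after 2 h substrate loading. Cells were HCT116 carrying the p53-responsive beta-lactamase reporter, dosed 16 h at 37C, 5% CO2; CellTiter-Glo measured in parallel.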

[6] = molecular target: Cellular tumor antigen p53 (Homo sapiens) (UniProt P04637); assay: TOX21_p53_BLA_p5_ratio: Tox21 HCT-116 p53 Agonism Beta-lactamase Assay, Ratio, Phase 5 (AID 2283599)
In short: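 Beta-lactamase reporter ratio (blue 460 nm over green 530 nm, 405 nm excitation) after 2 h CCF4-AM loading, in HCT-116 cells exposed 16 h at 37 C to compounds pinned at 217-fold dilution. Increases relative to DMSO baseline scored.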

[7] = CCTE_Harrill_HTTr_Viability_MCF7: CCTE's 6-hour Cell Viability Assessment for the High-Throughput Transcriptomics (HTTr) Platform, in MCF-7 cells cultured in DMEM + 10% fetal bovine serum, Harrill Lab (AID 2284010; active = hit-call score of the fitted dose curve at least 0.9, where 1 is the maximum; inactive = score below 0.9)
In short: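 Read-out is propidium iodide gain of signal by high-content imaging, reflecting membrane integrity loss. Measurements are taken 6 h after dosing, eight concentrations per chemical, with DMSO serving as baseline for bidirectional curve fitting.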

[8] = CCTE_Harrill_HTTr_Apoptosis_MCF7: CCTE's 6-hour Apoptosis Assessment for the High-Throughput Transcriptomics (HTTr) Platform, in MCF-7 cells cultured in DMEM + 10% fetal bovine serum, Harrill Lab (AID 2284011; active = hit-call score of the fitted dose curve at least 0.9, where 1 is the maximum; inactive = score below 0.9)
In short: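 MCF-7 cells in DMEM + 10% FBS exposed 6 h to chemicals over an eight-point dilution series. Caspase-3/7 activation imaged by high-content CellEvent Green staining; fitted bidirectionally versus DMSO.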

Measured: outcome

Cellular tumor antigen p53 (Homo sapiens), sequence (P04637 whole entry, looked up): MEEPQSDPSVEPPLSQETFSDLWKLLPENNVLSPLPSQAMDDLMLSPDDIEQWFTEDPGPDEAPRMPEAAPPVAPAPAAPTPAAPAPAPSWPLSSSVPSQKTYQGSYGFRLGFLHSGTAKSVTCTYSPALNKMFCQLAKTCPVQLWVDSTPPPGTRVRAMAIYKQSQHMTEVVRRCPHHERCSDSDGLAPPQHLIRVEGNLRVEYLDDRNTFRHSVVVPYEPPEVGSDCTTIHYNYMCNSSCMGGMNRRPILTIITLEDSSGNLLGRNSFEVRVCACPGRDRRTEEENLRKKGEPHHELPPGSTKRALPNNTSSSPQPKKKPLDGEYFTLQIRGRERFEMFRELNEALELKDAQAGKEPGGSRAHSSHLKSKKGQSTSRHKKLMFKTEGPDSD

C/C(=N\O)c1ccc(OCC(=O)N2CCCCC2)cc1
inactive: [1] | [2] | [3] | [4]

CCOC(=O)c1ncn2c1CN(C)C(=O)c1cc(F)ccc1-2
inactive: [1] | [2] | [3] | [4]

C1C[C@@H]2[C@H]3CC[C@H](C3)[C@@H]2C1
inactive: [1] | [2] | [3] | [4] | [5]

COc1ccccc1OCC(O)COC(N)=O (stereo not given)
not listed: [5]
inactive: all other assays above

O=C(O)[C@H](O)[C@@H](O)[C@H](O[C@@H]1O[C@H](CO)[C@H](O)[C@H](O)[C@H]1O)[C@H](O)CO
inactive: [1] | [2] | [3] | [4]

Nc1ccc2ccccc2c1S(=O)(=O)O
not listed: [7] | [8]
inactive: all other assays above

CCC(N)(CO)CO
inactive: [1] | [2] | [3] | [4] | [5]

C=CCCC=C
inactive: [1] | [2] | [3] | [4] | [5]

COc1ccc(C2C(=O)c3ccccc3C2=O)cc1
inactive: [1] | [2] | [3] | [4] | [5]

Source: PubChem BioAssay (EPA / NIEHS)
